From the supplement of paper PMC10849652
The full data set covers some 7,900 targets. This sample favours those with a hit. About 0.6% of all pairs of compound and target were hits.

Compound: CC(C)N(C[C@H]1O[C@@H](n2cnc3c(N)ncnc32)[C@H](O)[C@@H]1O)[C@H]1C[C@@H](CCc2nc3cc(C(C)(C)C)ccc3[nH]2)C1 [pinometostat]
Assay: log2 fold change, soluble protein after heating vs DMSO (PISA); higher = thermal stabilisation; K562 cells, 10 uM, 30 min; active = over 0.2 and 3.5 SD of the protein, either way, in both replicates (recomputed)
Summary of the method: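 Soluble protein was defined as the supernatant after 21,000xg for 90 min. It came from K562 cells at 2×10^6 cells/mL given 10 μM compound for 30 min, heated in aliquots for 3 min across 48°C-58°C, pooled, and extracted in PBS with 0.5% NP-40 at 4°C, and was quantified by TMTpro 16plex LC-MS/MS with equalised channel sums. Thermal stability against control samples, from duplicates, is reported as log2 fold change.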

Chain of UniProt O00217 (O00217 whole entry, looked up): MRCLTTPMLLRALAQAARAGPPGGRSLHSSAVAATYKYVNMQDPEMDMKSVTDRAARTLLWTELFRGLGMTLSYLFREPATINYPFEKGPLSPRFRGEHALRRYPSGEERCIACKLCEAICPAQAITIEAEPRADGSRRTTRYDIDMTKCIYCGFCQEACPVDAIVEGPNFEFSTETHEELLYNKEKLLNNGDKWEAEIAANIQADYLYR
Chain of UniProt Q15014 (Q15014 whole entry, looked up): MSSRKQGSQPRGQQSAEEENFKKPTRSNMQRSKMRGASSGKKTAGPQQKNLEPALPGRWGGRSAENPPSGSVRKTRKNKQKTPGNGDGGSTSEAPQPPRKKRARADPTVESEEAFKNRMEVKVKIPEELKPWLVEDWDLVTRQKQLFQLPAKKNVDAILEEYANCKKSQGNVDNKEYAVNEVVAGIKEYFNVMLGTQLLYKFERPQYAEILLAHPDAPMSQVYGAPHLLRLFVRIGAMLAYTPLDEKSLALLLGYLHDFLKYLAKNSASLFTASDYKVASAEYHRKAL
Chain of UniProt Q8TEM1 (Q8TEM1 whole entry, looked up): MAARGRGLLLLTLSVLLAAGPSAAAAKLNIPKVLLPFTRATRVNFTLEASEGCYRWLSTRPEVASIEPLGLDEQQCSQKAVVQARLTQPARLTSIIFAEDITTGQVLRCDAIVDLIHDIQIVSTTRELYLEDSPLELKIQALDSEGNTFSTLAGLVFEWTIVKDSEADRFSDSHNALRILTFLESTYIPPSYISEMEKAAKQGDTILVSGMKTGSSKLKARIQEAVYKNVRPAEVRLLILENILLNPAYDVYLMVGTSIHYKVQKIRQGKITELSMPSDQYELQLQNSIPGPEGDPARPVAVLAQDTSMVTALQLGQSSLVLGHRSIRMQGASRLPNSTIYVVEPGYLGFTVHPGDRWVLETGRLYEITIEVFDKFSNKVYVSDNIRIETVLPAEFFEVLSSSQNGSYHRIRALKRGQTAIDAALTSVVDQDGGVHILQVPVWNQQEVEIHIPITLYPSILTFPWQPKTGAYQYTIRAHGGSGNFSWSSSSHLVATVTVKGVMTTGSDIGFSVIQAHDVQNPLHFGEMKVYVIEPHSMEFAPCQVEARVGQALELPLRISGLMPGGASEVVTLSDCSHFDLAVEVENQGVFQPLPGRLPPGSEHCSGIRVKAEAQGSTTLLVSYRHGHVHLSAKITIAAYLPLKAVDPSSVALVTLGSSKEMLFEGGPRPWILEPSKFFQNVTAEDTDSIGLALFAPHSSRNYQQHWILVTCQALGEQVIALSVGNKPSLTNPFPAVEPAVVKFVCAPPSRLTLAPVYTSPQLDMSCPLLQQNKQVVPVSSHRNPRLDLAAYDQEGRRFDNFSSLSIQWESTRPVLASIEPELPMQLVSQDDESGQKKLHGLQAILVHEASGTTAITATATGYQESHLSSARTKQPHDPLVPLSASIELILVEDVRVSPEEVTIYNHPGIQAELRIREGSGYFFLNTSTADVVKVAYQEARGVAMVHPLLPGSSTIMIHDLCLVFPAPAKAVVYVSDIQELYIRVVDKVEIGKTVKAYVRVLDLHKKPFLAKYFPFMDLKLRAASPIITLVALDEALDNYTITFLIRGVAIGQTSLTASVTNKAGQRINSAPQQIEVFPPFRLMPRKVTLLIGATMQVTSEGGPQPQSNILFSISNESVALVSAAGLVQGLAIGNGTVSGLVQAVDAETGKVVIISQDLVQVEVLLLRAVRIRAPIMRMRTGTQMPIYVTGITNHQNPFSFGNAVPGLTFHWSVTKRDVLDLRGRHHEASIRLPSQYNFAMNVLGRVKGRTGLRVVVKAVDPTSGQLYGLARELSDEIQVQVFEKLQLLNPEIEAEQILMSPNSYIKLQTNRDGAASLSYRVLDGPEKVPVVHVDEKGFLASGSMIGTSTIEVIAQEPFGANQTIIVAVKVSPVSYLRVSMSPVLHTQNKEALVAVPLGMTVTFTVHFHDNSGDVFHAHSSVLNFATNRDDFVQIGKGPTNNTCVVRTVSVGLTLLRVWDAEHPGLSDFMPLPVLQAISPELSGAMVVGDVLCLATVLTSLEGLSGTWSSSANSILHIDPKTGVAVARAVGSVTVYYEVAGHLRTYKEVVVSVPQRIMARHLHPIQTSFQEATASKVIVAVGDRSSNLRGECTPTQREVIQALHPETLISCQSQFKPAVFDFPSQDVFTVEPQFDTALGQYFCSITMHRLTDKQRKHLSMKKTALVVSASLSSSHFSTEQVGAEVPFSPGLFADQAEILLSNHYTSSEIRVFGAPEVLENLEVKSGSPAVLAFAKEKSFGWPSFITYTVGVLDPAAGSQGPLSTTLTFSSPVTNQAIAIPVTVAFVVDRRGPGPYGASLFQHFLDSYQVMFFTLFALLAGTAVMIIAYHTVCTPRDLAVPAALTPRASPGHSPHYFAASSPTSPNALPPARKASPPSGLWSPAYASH
Chain of UniProt Q92621 (Q92621 whole entry, looked up): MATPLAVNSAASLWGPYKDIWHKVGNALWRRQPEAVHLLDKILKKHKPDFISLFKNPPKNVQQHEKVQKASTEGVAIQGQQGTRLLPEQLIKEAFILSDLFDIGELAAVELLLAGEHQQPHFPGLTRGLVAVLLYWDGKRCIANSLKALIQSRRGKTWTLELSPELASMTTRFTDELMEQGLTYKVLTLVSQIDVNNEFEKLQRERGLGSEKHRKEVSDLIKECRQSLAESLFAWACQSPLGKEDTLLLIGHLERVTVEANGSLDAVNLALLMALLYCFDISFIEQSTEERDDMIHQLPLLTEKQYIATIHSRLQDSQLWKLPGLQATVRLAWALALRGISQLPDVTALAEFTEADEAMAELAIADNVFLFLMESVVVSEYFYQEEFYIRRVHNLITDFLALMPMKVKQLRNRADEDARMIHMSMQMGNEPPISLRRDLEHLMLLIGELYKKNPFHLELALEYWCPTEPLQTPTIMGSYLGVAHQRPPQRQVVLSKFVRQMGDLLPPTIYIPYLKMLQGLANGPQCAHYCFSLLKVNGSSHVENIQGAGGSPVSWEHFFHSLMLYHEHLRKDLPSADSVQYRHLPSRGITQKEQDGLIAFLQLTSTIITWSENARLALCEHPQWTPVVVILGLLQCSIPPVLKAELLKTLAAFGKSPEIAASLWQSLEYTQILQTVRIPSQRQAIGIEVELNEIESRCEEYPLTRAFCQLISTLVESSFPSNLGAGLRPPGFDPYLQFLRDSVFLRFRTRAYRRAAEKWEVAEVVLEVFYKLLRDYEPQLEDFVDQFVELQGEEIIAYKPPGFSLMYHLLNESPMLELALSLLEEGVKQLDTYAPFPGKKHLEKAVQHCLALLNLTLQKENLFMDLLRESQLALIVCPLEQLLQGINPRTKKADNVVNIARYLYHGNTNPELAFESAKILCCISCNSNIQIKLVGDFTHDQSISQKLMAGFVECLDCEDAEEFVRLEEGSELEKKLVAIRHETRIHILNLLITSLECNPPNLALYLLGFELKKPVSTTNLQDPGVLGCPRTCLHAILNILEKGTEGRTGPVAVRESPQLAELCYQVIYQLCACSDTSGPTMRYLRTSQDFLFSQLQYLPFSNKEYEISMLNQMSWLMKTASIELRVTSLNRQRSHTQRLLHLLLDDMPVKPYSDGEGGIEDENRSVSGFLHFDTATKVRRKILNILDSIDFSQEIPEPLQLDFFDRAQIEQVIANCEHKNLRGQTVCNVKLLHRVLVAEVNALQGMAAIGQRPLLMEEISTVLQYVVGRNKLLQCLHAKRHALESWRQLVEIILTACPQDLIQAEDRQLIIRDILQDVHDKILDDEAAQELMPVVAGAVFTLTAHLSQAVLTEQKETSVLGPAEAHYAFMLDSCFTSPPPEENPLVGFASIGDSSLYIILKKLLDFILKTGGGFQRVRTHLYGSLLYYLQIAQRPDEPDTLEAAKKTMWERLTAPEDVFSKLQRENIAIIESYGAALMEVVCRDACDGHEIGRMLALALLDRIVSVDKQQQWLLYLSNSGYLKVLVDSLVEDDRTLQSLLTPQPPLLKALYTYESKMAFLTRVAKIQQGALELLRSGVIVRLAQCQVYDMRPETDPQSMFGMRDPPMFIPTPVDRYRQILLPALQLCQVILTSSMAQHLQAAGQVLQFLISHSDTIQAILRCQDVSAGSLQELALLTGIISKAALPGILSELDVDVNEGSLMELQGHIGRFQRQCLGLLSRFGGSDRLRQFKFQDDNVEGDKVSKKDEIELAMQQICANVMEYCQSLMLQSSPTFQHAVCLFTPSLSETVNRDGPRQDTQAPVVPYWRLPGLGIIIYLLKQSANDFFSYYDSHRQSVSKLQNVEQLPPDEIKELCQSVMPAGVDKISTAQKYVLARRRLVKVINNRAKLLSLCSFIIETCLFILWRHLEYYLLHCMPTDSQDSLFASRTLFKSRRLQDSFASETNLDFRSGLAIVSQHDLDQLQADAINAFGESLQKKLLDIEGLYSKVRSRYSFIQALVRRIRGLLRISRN
Chain of UniProt Q9BV86 (Q9BV86 whole entry, looked up): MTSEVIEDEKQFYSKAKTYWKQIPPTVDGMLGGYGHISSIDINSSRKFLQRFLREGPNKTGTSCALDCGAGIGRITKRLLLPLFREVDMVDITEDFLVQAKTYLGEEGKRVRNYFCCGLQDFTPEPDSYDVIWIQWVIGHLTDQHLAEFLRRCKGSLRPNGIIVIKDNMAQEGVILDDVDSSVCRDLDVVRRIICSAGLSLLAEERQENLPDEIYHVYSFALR
Chain of UniProt Q13952 (Q13952 whole entry, looked up): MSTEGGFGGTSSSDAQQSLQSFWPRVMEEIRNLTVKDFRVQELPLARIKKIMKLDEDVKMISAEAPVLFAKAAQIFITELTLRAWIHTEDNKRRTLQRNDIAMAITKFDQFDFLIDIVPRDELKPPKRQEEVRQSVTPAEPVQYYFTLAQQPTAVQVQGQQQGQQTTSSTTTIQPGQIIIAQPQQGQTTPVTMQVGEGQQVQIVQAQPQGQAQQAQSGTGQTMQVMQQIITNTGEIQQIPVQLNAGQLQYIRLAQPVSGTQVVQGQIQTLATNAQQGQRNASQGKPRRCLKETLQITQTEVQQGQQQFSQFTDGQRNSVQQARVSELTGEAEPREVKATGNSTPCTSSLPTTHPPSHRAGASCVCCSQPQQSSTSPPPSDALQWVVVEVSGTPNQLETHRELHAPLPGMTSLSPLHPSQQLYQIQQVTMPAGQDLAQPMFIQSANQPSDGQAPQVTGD

log2 fold change, inactive:
NDUFA6 (UniProt P56556) -0.083, MORF4L2 (UniProt Q15014) 0.092, NOL7 (UniProt Q9UMY1) 0.242, NELFA (UniProt Q9H3P2) -0.02, NHLRC2 (UniProt Q8NBF2) 0.013, MRPS25 (UniProt P82663) -0.018, MINK1 (UniProt Q8N4C8) 0.049, OSBPL8 (UniProt Q9BZF1) 0.201, NDUFA9 (UniProt Q16795) -0.006, NTMT1 (UniProt Q9BV86) -0.029, NFATC3 (UniProt Q12968) 0.053, NAA11 (UniProt Q9BSU3) -0.131, NUDT1 (UniProt P36639) -0.017, MRPS18B (UniProt Q9Y676) -0.005, NOP56 (UniProt O00567) 0.198, MRPS15 (UniProt P82914) 0.041, MXRA7 (UniProt P84157) -0.049, NPC1 (UniProt O15118) -0.055, NUCKS1 (UniProt Q9H1E3) -0.061, NCAPG (UniProt Q9BPX3) -0.003, NDUFB7 (UniProt P17568) -0.017, NACC1 (UniProt Q96RE7) -0.015, NDUFS8 (UniProt O00217) 0.005, NCL (UniProt P19338) 0.4, NOB1 (UniProt Q9ULX3) 0.068, NDUFA12 (UniProt Q9UI09) -0.06, NBN (UniProt O60934) 0.009, NIBAN1 (UniProt Q9BZQ8) 0.068, OXSR1 (UniProt O95747) 0.026, NFYC (UniProt Q13952) -0.087, NAPG (UniProt Q99747) 0.016, NUP210 (UniProt Q8TEM1) 0.001, MRPS24 (UniProt Q96EL2) 0.002, NMT1 (UniProt P30419) 0.037, NUP205 (UniProt Q92621) 0, MRPL46 (UniProt Q9H2W6) 0.03, MON1B (UniProt Q7L1V2) -0.039, NFX1 (UniProt Q12986) 0.182, MRPS16 (UniProt Q9Y3D3) 0.021
